# Compound activity: PubChem BioAssay, Broad Institute
# Shown are actives, neighbours in structure and some others; about 2.1% of the full set was active somewhere.
# U2OS ROS induce = inducers of reactive oxygen species in cancer cells; AID 624156; U2OS ROS induction, H2DCF-DA fluorescence; hit rate 2% among 46,000; ROS induction (% of piperlongumine), % at 10 µM; in the data active = ROS induction above about 79%, passing the limit was not always enough; inconclusive = no clear call, values can overlap the other calls;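 note: 0% = DMSO vehicle median and 100% = reference compound median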
# YB-1 expr inh = YB-1 expression inhibition. AID 434959. hit rate 0.37% among 30,000. delta delta Cp (YB-1 minus CDIP) (concentration not given with the values). U2OS, qRT-PCR YB-1 vs CDIP delta delta Cp, 16 h; active compounds read high; zero = DMSO, each unit about twofold;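 active = delta delta Cp rounded down to an integer at or above 3, about 3 SD of DMSO wells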;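 note: higher means less YB-1 transcript or more CDIP transcript relative to DMSO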
# * marks the source's active call; other numbers are inactive results; ? = inconclusive; nt = not tested or not shown.
SMILES,U2OS ROS induce,YB-1 expr inh
N#CCC(c1ccccc1)C(C#N)c1ccc(Br)cc1 (stereo not drawn),-7.0,nt
COc1cc2c(cc1OC)CN(C(=O)[C@@H]1[C@H]3C(=O)O[C@H](c4ccccc4)[C@H](c4ccccc4)N3[C@H](c3ccc(OCCO)cc3)[C@@]13C(=O)Nc1ccccc13)CC2,98.2*,-0.133
COc1cc2c(cc1OC)CN(C(=O)[C@H]1[C@@H]3C(=O)O[C@@H](c4ccccc4)[C@@H](c4ccccc4)N3[C@@H](c3ccccc3OCCO)[C@]13C(=O)Nc1ccc(C#CCCO)cc13)CC2,120.1*,-0.562
C[C@H](CO)N1C[C@H](C)[C@H](CN(C)Cc2ccc(-c3ccccc3)cc2)Oc2ccc(NS(=O)(=O)c3ccc(Cl)cc3)cc2CC1=O,142.3*,0.33
C=C1C(=O)O[C@@H]2C[C@H](C)[C@@H]3CC(=O)C(C)=C3C[C@H]12,92.8*,-0.0903
C=CCNC(=O)[C@H]1[C@@H]2C(=O)O[C@@H](c3ccccc3)[C@@H](c3ccccc3)N2[C@@H](c2ccccc2OCCO)[C@]12C(=O)Nc1ccc(C#CC3(O)CCCCCC3)cc12,102.1*,-0.202
CSc1nnc2c(n1)OC(C1CC=C(C)CC1)Nc1ccccc1-2 (stereo not drawn),102.8*,-0.0858
O=C1O[C@@H](c2ccccc2)[C@@H](c2ccccc2)N2[C@@H](c3ccc(OCCO)cc3)[C@]3(C(=O)Nc4ccc(C#CCCO)cc43)[C@@H](C(=O)N3CCCCCCC3)[C@H]12,17.4,0.118
C[C@@H]1CN([C@H](C)CO)C(=O)Cc2cc(NS(C)(=O)=O)ccc2O[C@@H]1CN(C)Cc1ccccc1,-9.0,-0.103
CCOC(=O)c1cnn(C(=O)Cc2cccc(OC)c2)c1N,-8.0,5.18*
Cc1ccc(S(=O)(=O)Nc2cccc3c2O[C@H](CN(C)Cc2ccc(Oc4ccccc4)cc2)[C@@H](C)CN([C@H](C)CO)C3=O)cc1,50.6,18.9*
C=CCNC(=O)[C@H]1[C@@H]2C(=O)O[C@@H](c3ccccc3)[C@@H](c3ccccc3)N2[C@@H](c2ccccc2OCCO)[C@]12C(=O)Nc1ccc(C#CCCO)cc12,71.8,0.122
COC(=O)C(CC#Cc1ccc2c(c1)[C@]1(C(=O)N2)[C@H](C(=O)N2CCCCCCC2)[C@H]2C(=O)O[C@H](c3ccccc3)[C@H](c3ccccc3)N2[C@@H]1c1ccc(OCCO)cc1)C(=O)OC,103.9*,-0.102
CSCCC(C(=O)O)N1C(=O)/C(=C/c2cccnc2)SC1=S (stereo not drawn),-19.3,nt
C=CCN(C(=O)C1CC=CCC1)c1ccccc1 (stereo not drawn),-15.4,nt
O=C(COc1ccccc1Cl)Nc1cccc(NC(=O)c2ccco2)c1,-5.6,nt
C[C@@H]1CN([C@@H](C)CO)C(=O)c2cccc(NC(=O)CCCCCC(=O)Nc3ccccc3N)c2O[C@H]1CN(C)Cc1ccc2c(c1)OCO2,104.8*,-0.359
COc1ccc(CCN2C(=S)NC3CC2(C)Oc2c(OC)cc(Br)cc23)cc1OC (stereo not drawn),-8.3,nt
COC(=O)c1ccc(-c2ccco2)n1CC(=O)NCCN1CCN(C)CC1,-16.2,nt
C[C@@H]1CN([C@H](C)CO)C(=O)c2cccc(NC(=O)c3ccncc3)c2O[C@H]1CN(C)C,-1.8,0.3
C[C@H](CO)N1C[C@H](C)[C@H](CN(C)C)Oc2ccc(NC(=O)CCN3CCOCC3)cc2CC1=O,?,-0.536
CCOC(=O)c1nc(N)c(=O)n(-c2ccc(Cl)cc2)n1,-8.1,nt
Cc1cc2c(cc1S(=O)(=O)N1CCc3ccccc31)OCC(=O)N2,17.8,nt
O=C(NCc1ccco1)c1ccccc1SCc1ccc(F)cc1,-9.6,nt
COc1ccccc1Nc1nc(N)nc(CSc2ncccn2)n1,-4.7,nt
SMILES,U2OS ROS induce,YB-1 expr inh
O=C(O)c1cccc(S(=O)(=O)NCC2CCCO2)c1 (stereo not drawn),10.7,nt
C[C@@H]1CN([C@H](C)CO)C(=O)c2cccc(NC(=O)c3ccc(-c4nccs4)cc3)c2O[C@H]1CN(C)Cc1ccc(C(F)(F)F)cc1,105.3*,0.202
C[C@@H]1CN([C@H](C)CO)C(=O)c2cccc(NC(=O)c3ccc(-c4nccs4)cc3)c2O[C@H]1CN(C)Cc1ccc(C(=O)O)cc1,7.9,-0.409
C[C@H]1CN([C@@H](C)CO)C(=O)Cc2cc(NS(=O)(=O)c3cccs3)ccc2O[C@H]1CN(C)Cc1ccc(-c2ccccc2)cc1,46.5,-0.231
CSc1nnc2c(n1)OC(C)Nc1ccccc1-2 (stereo not drawn),31.5,-0.345
Cc1nn(CCCC(=O)O)c(=O)c2c1sc1ccccc12,7.7,nt
CCOC(=O)Cn1cnc2c(nnn2-c2ccc(C)cc2)c1=O,-7.0,nt
C=C1C(=O)OC2C3=C(C)C(=O)CC3C(C)CC(O)C12 (stereo not drawn),72.5,0.483
C[C@@H]1CN([C@H](C)CO)C(=O)Cc2cc(NC(=O)CCN3CCOCC3)ccc2O[C@@H]1CN(C)C,125.6*,-0.212
C=CCNC(=O)[C@@H]1[C@H]2C(=O)O[C@H](c3ccccc3)[C@H](c3ccccc3)N2[C@H](c2ccccc2OCCO)[C@@]12C(=O)N(C(=O)OCCOC)c1ccc(C#CC3=CCCCC3)cc12,58.0,-0.578
Cc1ccc(OC(=O)c2ccccc2)c(C(C)(C)C)c1,-12.8,nt
O=C(CCCCC(=O)N/N=C/c1c(F)c(F)c(F)c(F)c1F)NO,145.0*,0.636
C=CCNC(=O)[C@@H]1[C@H]2C(=O)O[C@H](c3ccccc3)[C@H](c3ccccc3)N2[C@H](c2ccccc2OCCO)[C@@]12C(=O)N(C(=O)OCCOC)c1ccc(C#CCC(C(=O)OC)C(=O)OC)cc12,110.2*,0.527
CCCn1c2ccccc2c2nnc(SCCCC(=O)c3ccc4c(c3)OCCO4)nc21,142.0*,nt
Cc1cc(C)c(C#N)c(SCSc2ccccc2)n1,-0.8,nt
COc1ccc(CN(C)C[C@H]2Oc3ccc(NC(=O)CCN4CCOCC4)cc3CC(=O)N([C@@H](C)CO)C[C@@H]2C)cc1,14.3,0.081
C[C@@H]1CN([C@@H](C)CO)C(=O)c2cccc(NS(=O)(=O)c3ccccc3)c2O[C@H]1CN(C)Cc1ccc(Cl)c(Cl)c1,150.8*,0.207
COCCOC(=O)N1C(=O)[C@@]2(c3ccccc31)[C@H](c1ccc(O)cc1)N1[C@H](c3ccccc3)[C@H](c3ccccc3)OC(=O)[C@H]1[C@@H]2C(=O)NC[C@H](O)c1ccccc1,10.3,-0.412
O=C(Cc1ccccc1)Nn1c(SCC(=O)c2ccccc2)nc2ccccc2c1=O,0.8,nt
Cc1cc2c(cc1S(=O)(=O)N1CC(C)CC(C)C1)OCC(=O)N2 (stereo not drawn),84.5*,nt
COc1ccc(C(=O)Nc2cccc(-c3nc4ccccc4s3)c2)cc1,17.7,nt
C[C@@H]1CN([C@H](C)CO)C(=O)Cc2cc(NS(=O)(=O)c3ccc(Cl)cc3)ccc2O[C@H]1CN(C)Cc1ccccc1,0.4,0.17
COc1ccc2c(c1)c(C(=O)O)c(C)n2CCc1ccc(OC)c(OC)c1,24.1,-0.323
COc1cc2c(cc1OC)CN(C(=O)[C@@H]1[C@H]3C(=O)O[C@H](c4ccccc4)[C@H](c4ccccc4)N3[C@H](c3ccc(O)cc3)[C@@]13C(=O)Nc1ccccc13)CC2,48.1,0.261
CSc1cccc(NC(=O)c2ccc3snnc3c2)c1,5.3,nt
C[C@H](CO)N1C[C@H](C)[C@H](CN(C)Cc2ccc3c(c2)OCO3)Oc2ccc(NC(=O)CCCCCC(=O)Nc3ccccc3N)cc2C1=O,-4.5,0.397
COC(=O)c1sc2nc(C)cc(C(F)(F)F)c2c1N,3.8,nt
